Our source for the growth inhibition values is PubChem BioAssay (NCI).

This is part of a sample that, as a whole, favours compounds with a hit. Of some 79,000 tested, about 15% had one in any assay. Unmarked numbers belong to inactive results. Active and inactive are the calls of the source. Cut-off read from the data, not from the text of the source: active = growth inhibition above about 70%; inactive = the rest.

This assay is described as follows: NCI Yeast Anticancer Drug Screen. Data for the cln2 rad14 strain (AID 165).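 Note: 0% = growth equal to vehicle treated cultures.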 The following applies: S. cerevisiae cln2 rad14 strain, at 50.0 µM, stronger effect = higher value. Put shortly:
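Relative to vehicle controls, growth inhibition of compound-treated cln2 rad14 yeast was recorded.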
On to `C[CH2][Sn]([CH2]C)([O]P(=O)(C[Si](C)(C)C)c1ccccc1)[O]P(=O)(C[Si](C)(C)C)c1ccccc1` (configuration not stated), for which the growth inhibition was 24%.
For `CC(C)(C)NC(=O)Oc1ccc(Br)cc1Br`, the growth inhibition was -14.2%.
On to `CC1(C)C=CC(=NO)C=C1`, for which the growth inhibition was 6.45%.
For `NC(=S)N/N=C/c1ccncc1`, the growth inhibition was -25.9%.
In the case of `O=C1CCCC(C(Sc2ccccc2)(Sc2ccccc2)Sc2ccccc2)C1` (configuration not stated), the growth inhibition is 37.6%.
The same measure for `O=C(OC1CCC2(CC1)N=NC1(CCC(OC(=O)c3ccccc3)CC1)S2)c1ccccc1` (configuration not stated): -7.6%.
For the compound `CSc1nc(=O)cc(N)n1C`, the growth inhibition was -23.7%.
On to `CSc1ccc(NC(=O)Nc2ccc(Cl)cc2C(=O)c2ccccc2)cc1`, for which the growth inhibition was 98% (active).
Take `CC(=O)C1(N=Nc2ccc(S(N)(=O)=O)cc2)CCOC1=O` (configuration not stated): the growth inhibition is 32.4%.
Regarding `CC(C)=CCc1c(C)cc2cc3c(c(O)c2c1O)C(O)=CC(=O)C3(CC=C(C)C)C/C=C(\C)CO` (configuration not stated), the growth inhibition was 47.2%.
The same measure for `CC(=O)Nc1cc2cc(NC(=O)C(Cl)(Cl)Cl)ccc2oc1=O`: 0.55%; for `Cc1ccc(F)c(N)c1`: 5.8%.
`CCCCCCCCCCCCCCCCCCCCCCC`: the growth inhibition is 4.8%.
The same measure for `CC(C)C(=O)/C=C/c1ccc(Br)cc1`: 2.6%; for `CN(C)CC1CCC/C(=C\c2ccccc2)C1=O` (configuration not stated): 32.5%; for `CN(C)C(=O)c1ccc([N+](=O)[O-])cc1`: 12.1%.
For `O=C(N=Nc1c(O)[nH]c2ccccc12)C(=O)N=Nc1c(O)[nH]c2ccccc12`, the growth inhibition was -1.1%.
